Screens: PubChem BioAssay, The Scripps Research Institute Molecular Screening Center
In the library only some 3.5% were active in any assay of this set; here they are far more common.
GPR151 activ: activates the human receptor GPR151; Q8TDV0; PathHunter beta-arrestin GPR151 cells, luminescence; activation, % at 11.2 µM; 650,000 compounds, 1% hits; in the data active = activation above about 4.9%;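 also: 0% = median of compound wells and 100% = cells with positive control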
Target sequence (Q8TDV0 whole entry, looked up): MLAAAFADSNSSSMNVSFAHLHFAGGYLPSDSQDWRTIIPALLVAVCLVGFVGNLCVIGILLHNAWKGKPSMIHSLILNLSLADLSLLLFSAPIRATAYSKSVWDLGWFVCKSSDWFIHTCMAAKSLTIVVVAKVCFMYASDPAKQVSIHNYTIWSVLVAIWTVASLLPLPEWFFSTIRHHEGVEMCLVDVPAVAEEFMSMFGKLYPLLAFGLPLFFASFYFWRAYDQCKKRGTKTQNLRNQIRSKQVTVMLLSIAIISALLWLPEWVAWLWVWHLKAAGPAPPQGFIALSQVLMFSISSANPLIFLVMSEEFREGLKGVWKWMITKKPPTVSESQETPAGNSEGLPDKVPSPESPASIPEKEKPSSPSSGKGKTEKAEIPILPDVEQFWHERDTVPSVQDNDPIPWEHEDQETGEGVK
FBW7 activator: activators of human E3 ligase FBW7; 650,000 compounds, 0.13% hits; normalized activity (activation), % at 26.1 µM; AlphaScreen FBW7–phospho-cyclin E peptide binding, activator screen; in the data active = normalized activity above about 1.9%;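 also: purified mutant Fbw7 with reduced substrate affinity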
TEAD-YAP block: TEAD-YAP interaction inhibition. HEK-TIYL cells, TEAD-Gal4/YAP UAS-luciferase luminescence. inhibition, % at 9.12 µM. 640,000 compounds, 1.4% hits. AID 1259422; in the data active = inhibition above about 32%;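 also: 0% = median of test compound wells and 100% = reference inhibitor wells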
MITF primary: blocks human microphthalmia-associated transcription factor; O75030; inhibition, % at 2.6 µM; 650,000 compounds, 0.91% hits; AlphaScreen MITF homodimerization, bead proximity signal; AID 1259374; in the data active = inhibition above about 50%;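 also: 0% = vehicle wells with protein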
Starred values were filed as active, the others as inactive.

SMILES	GPR151 activ	FBW7 activator	TEAD-YAP block	MITF primary
c1ccc(CNc2ncnc3sccc23)cc1	-0.2	0.3	1.5	-3.9
CCC(=O)Nc1nc2c(Cl)ccc(Cl)c2s1	3.0	-0.3	-5.2	-8.2
Nc1cc(=O)[nH]c(S/C=C/c2ccccc2)n1	-6.2	-0.1	33.9*	4.7
Cc1cc(Nc2ccc(N3CCOCC3)cc2)nc(Nc2cccc(N(C)C)c2)n1	-0.6	-0.4	53.9*	3.0
Cc1ccc(Nc2nnc(SCC(=O)N3CCOCC3)s2)cc1	-1.6	-0.1	-5.9	3.6
COc1cccc(N=c2c([N+](=O)[O-])nn(-c3ccc(Cl)cc3)n2O)c1	-0.4	-0.4	9.5	1.5
Cc1cc(C)n(CCNC(=O)C2(c3cc(-c4ccco4)on3)CC2)n1	0.9	-0.1	-5.4	1.1
N#C/C(C(=O)CCl)=C(/c1ccc(F)cc1)N1CCCCC1	0.2	0.2	7.0	0.5
CCOC(=O)CSC1=C(C#N)C(c2ccc(C)o2)CC(=O)N1 (stereo unspecified)	1.0	0.0	59.9*	6.1
COC(=O)c1nonc1NC(C)=O	-1.5	-0.2	3.6	4.2
COc1ccc(-c2nc3cccc(C)n3c2NC(C)(C)C)cc1O	0.1	0.0	-8.7	-0.9
COCC[n+]1c(C)cc(/C=C2\Sc3ccccc3N2C)cc1C	0.2	-0.1	76.0*	-7.2
Cn1c(-c2ccc(Br)cc2)cnc1NCc1cccnc1	-0.1	0.6	2.2	25.9
Cc1ccccc1N1C(=O)c2ccc(Oc3ccc([N+](=O)[O-])cc3)cc2C1=O	-0.3	-0.1	4.1	10.3
COCCN(CCOC)S(=O)(=O)c1ccc(C(=O)Nc2nc(-c3ccc(C)cc3)cs2)cc1	1.8	0.0	0.1	-9.6
COc1ccc(CCNc2ncnc3[nH]ncc23)cc1	2.4	0.1	24.7	-2.2
CC(=O)Nc1ccc(OCC(=O)Nc2cccc(Oc3ccccc3)c2)cc1	0.1	0.0	35.8*	5.7
CCCCn1c(=O)[nH]c(=O)c2c1nc(COC(=O)c1ccc(F)cc1F)n2CCC	0.2	-0.2	-1.1	5.6
CC1CCCN(c2ncnc(N)c2[N+](=O)[O-])C1 (stereo unspecified)	0.2	0.0	62.3*	12.7
O=C(/C=C/c1ccccc1Cl)NC1CCCC1	1.7	0.1	-66.9	2.0
c1ccc(Nc2nc(Nc3ccc(N4CCOCC4)cc3)c3[nH]cnc3n2)cc1	0.6	0.0	47.0*	2.9
CCOC(=O)c1cnn(-c2nc(C)nc3sc(-c4ccccc4)cc23)c1/N=C/N(C)C	1.8	0.0	34.1*	0.0
COc1cccc(NS(=O)(=O)c2ccc(OC)c(Cl)c2Cl)c1	-0.2	0.0	11.9	4.5
CCC(C)n1c(SCc2ccccc2Cl)nc2ccsc2c1=O (stereo unspecified)	1.0	-0.2	51.1*	1.2
CCOC1(OCC)N=C(N)C2(C#N)C(c3ccc(OC)c(OC)c3)C12C#N (stereo unspecified)	-0.5	0.1	8.7	24.8
SMILES	GPR151 activ	FBW7 activator	TEAD-YAP block	MITF primary
O=c1[nH]c(-c2ccccc2O)nc2sc3c(c12)CCCC3	-0.7	0.7	-4.6	10.9
COc1cccc(-n2c(SCC(=O)N3CCCC3)nc3n[nH]c(C)c3c2=N)c1	-0.9	0.1	43.2*	14.6
COc1cccc2cc(C(=O)NCc3cccc(Cl)c3)c(=Nc3ccc(C(=O)O)cc3)oc12	0.8	0.0	34.6*	-1.5
Nc1ccc(/C=C/c2nc3ccccc3o2)cc1	-3.8	0.0	44.5*	11.9
Cc1nc2ccc3nc(NC(=O)c4ccccc4)sc3c2s1	1.1	0.0	-35.4	-8.5
CCCCn1c(=S)[nH]c2ccccc21	2.2	2.0*	6.1	2.7
O=C(N/N=C/c1c(O)ccc2ccccc12)c1cccnc1	-0.2	-0.3	81.1*	70.3*
Cn1cc(Br)c(C(=O)NNC(=O)c2nnn(-c3nonc3N)c2-c2ccccc2)n1	-1.2	0.1	2.8	12.0
COc1cc(/C=C/C(=O)N2CCC=CC2=O)cc(OC)c1OC	-2.3	-0.1	77.9*	-8.7
CCOc1ccc2nc(N3CCCCC3)sc2c1	-6.3	0.0	53.3*	3.2
CCCc1cc(-c2oncc2-c2ccc3c(c2)OCCO3)c(O)cc1OC	0.2	-0.1	50.6*	-3.7
COC(=O)c1cc(OC)c(OC)cc1NC(=S)NC(=O)c1ccccc1	-0.8	-0.1	33.4*	-1.4
O=C(CC1SC(=Nc2ccccc2)NC1=O)Nc1ccc(Br)cc1 (stereo unspecified)	-0.1	0.0	3.6	-6.8
CCOc1ccc(N(CC)S(=O)(=O)c2ccc3c(c2)oc(=O)n3C)cc1	2.1	0.0	47.8*	15.5
C/C=C/c1ccc(OCCNC)c(OC)c1	-1.6	0.0	7.5	41.7
CN(C)c1ccc(C2N(O)C3CCCCC3N2O)cc1 (stereo unspecified)	-0.6	-0.2	33.6*	-1.8
Fc1ccc(CSc2nn3cnnc3s2)cc1	-1.4	0.7	58.0*	8.2
COc1ccc(OCC(O)CN2CCCCCC2)cc1 (stereo unspecified)	0.3	0.6	-7.9	48.6
N#C/C(=C/Nc1ccc(F)c([N+](=O)[O-])c1)c1nc(-c2ccccc2)cs1	3.5	-0.1	7.3	10.7
O=C(Nc1ccc(S(=O)(=O)N2CCC(c3nc4ccccc4[nH]3)CC2)cc1)c1ccccc1F	-0.5	0.3	40.3*	19.6
O=C(CCC(=O)N/N=C/c1cccc([N+](=O)[O-])c1)N/N=C/c1cccc([N+](=O)[O-])c1	-0.8	0.1	1.9	-4.7
COc1cc(/C=C(/C#N)C(=O)Nc2ccc(O)cc2)cc(Br)c1O	2.1	-0.1	43.4*	0.5
CC(C)(C)NC(=O)CN(c1ccc2c3c(cccc13)CC2)S(C)(=O)=O	2.3	0.1	4.0	12.9
COc1ccnc(Cn2nc3c4c(C)c(C)sc4nc(C(C)C)n3c2=O)c1OC	-0.1	-0.2	-7.3	-12.3
c1ccc(-c2ccc(-c3nc4ccccc4s3)cc2)cc1	0.0	0.1	92.5*	-10.6
SMILES	GPR151 activ	FBW7 activator	TEAD-YAP block	MITF primary
COc1cccc(C(=O)N/N=C/c2cc(C)n(-c3ccccc3)c2C)c1	-1.2	0.1	-36.4	-6.0
O=c1nc2n(c3ccccc13)Cc1ccccc1-2	1.8	-0.1	10.0	-1.0
COC(=O)C1=CN(C2CCCCC2)C=C(C(=O)OC)C1c1ccc(Br)cc1	2.3	0.0	2.9	9.5
COc1cccc(C(=O)N=c2sc3c4ccccc4ccc3n2C)c1	-1.2	-0.1	2.5	-7.3
COc1ccc(/C=N/Nc2ccc(C(=O)O)cc2)cc1Br	-9.0	-0.1	45.4*	8.6
Cc1ccc2c(c1)-c1c(sn(-c3ccc(C(C)C)cc3)c1=S)C(C)(C)N2	-1.2	0.0	1.6	5.6
CCOC(=O)CSC1=C(C#N)C(c2cccc(Cl)c2)CC(=O)N1 (stereo unspecified)	-0.6	0.0	65.8*	7.1
COc1cccc(-c2cnc(NCc3ccc(F)cc3)n2C)c1	0.3	0.1	4.6	48.8
c1cnc(Nc2nc(NC3CC3)c3ncn(-c4ccsc4)c3n2)cn1	0.8	0.0	34.4*	10.9
Cc1ccc2[nH]c(=O)c(CN(CC3COCCO3)C(=O)Nc3ccccc3Cl)cc2c1 (stereo unspecified)	-1.0	0.1	36.6*	3.2
COc1ccc(Nc2c3c4c(cccc4[nH]c2=O)C(=O)c2ccccc2-3)cc1	0.6	-0.1	54.6*	3.2
